# Assay results published in ChEMBL document CHEMBL1961873, “Compounds: GSK PKIS; Assays: Nanosyn kinase panel” (2012).
# Columns and labels:
# [1] = target: T1, Mitogen-activated protein kinase 12 (Homo sapiens) (UniProt P53778); settings: at 1 µM;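 note: values are averaged p38gamma kinase inhibition readings, compounds tested at 1 µM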
# T1 sequence (whole entry): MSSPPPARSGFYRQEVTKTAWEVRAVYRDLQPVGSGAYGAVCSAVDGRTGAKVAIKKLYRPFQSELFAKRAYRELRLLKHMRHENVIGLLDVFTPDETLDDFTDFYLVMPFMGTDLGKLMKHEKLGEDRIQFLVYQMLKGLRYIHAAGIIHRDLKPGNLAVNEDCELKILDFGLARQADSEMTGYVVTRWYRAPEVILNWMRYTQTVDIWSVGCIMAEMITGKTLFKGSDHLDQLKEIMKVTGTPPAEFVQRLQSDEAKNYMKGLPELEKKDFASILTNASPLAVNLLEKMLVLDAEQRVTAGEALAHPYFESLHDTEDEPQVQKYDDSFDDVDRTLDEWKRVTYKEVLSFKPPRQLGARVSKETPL
# [2] = target: SRSF protein kinase 1 (Homo sapiens) (UniProt Q96SB4); settings: at 0.1 µM
# Chain of SRSF protein kinase 1 (Homo sapiens) (Q96SB4 whole entry, canonical isoform): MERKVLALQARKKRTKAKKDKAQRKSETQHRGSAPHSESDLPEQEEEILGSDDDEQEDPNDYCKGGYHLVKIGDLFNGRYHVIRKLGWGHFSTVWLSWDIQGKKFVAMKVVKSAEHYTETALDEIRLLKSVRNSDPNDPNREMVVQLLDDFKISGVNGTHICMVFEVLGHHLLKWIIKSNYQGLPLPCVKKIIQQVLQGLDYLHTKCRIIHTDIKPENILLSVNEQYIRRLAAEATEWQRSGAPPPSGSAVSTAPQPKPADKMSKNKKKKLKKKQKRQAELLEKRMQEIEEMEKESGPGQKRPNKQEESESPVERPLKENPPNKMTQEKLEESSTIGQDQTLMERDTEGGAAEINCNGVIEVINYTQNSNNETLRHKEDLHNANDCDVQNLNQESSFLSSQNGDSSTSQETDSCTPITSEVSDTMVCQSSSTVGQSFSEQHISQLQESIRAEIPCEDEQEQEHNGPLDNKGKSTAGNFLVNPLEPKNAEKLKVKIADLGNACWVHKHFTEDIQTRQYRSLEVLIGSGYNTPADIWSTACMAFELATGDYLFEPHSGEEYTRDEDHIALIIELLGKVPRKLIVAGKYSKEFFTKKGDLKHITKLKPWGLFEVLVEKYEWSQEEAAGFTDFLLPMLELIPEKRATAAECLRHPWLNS
# [3] = target: SRSF protein kinase 1 (Homo sapiens) (UniProt Q96SB4); settings: at 1 µM
# [4] = target: Phosphatidylinositol 4,5-bisphosphate 3-kinase catalytic subunit alpha isoform (Homo sapiens) (UniProt P42336); settings: at 0.1 µM
# Chain of Phosphatidylinositol 4,5-bisphosphate 3-kinase catalytic subunit alpha isoform (Homo sapiens) (P42336 whole entry, canonical isoform): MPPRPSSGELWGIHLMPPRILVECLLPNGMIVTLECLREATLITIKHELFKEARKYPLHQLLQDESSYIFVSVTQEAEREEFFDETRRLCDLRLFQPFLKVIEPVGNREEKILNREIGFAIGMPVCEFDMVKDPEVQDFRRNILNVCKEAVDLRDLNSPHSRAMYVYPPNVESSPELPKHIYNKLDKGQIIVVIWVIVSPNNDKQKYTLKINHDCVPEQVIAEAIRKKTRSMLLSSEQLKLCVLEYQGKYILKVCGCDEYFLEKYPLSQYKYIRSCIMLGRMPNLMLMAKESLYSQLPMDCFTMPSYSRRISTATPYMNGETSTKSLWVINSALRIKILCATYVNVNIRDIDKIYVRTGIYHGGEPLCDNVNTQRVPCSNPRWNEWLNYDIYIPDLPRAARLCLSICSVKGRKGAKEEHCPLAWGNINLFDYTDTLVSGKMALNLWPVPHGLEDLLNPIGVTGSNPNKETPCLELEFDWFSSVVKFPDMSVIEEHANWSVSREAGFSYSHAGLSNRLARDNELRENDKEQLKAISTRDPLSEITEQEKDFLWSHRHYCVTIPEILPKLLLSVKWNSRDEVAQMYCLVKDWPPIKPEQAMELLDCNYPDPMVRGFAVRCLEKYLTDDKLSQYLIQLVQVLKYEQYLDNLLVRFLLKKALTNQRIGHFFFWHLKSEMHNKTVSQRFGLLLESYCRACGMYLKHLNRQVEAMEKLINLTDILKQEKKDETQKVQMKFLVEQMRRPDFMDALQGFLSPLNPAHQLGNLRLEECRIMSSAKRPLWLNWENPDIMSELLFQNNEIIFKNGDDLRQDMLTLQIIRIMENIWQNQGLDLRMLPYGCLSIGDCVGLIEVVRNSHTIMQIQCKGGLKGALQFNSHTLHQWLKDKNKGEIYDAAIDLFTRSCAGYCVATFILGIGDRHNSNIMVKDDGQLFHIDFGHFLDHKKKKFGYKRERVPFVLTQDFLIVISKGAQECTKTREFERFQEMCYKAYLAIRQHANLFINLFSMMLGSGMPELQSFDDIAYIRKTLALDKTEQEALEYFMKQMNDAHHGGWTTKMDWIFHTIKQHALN
# [5] = target: Phosphatidylinositol 4,5-bisphosphate 3-kinase catalytic subunit alpha isoform (Homo sapiens) (UniProt P42336); settings: at 1 µM
# [6] = target: T2, Phosphatidylinositol 4,5-bisphosphate 3-kinase catalytic subunit delta isoform (Homo sapiens) (UniProt O00329); settings: at 0.1 µM
# T2 sequence (whole entry): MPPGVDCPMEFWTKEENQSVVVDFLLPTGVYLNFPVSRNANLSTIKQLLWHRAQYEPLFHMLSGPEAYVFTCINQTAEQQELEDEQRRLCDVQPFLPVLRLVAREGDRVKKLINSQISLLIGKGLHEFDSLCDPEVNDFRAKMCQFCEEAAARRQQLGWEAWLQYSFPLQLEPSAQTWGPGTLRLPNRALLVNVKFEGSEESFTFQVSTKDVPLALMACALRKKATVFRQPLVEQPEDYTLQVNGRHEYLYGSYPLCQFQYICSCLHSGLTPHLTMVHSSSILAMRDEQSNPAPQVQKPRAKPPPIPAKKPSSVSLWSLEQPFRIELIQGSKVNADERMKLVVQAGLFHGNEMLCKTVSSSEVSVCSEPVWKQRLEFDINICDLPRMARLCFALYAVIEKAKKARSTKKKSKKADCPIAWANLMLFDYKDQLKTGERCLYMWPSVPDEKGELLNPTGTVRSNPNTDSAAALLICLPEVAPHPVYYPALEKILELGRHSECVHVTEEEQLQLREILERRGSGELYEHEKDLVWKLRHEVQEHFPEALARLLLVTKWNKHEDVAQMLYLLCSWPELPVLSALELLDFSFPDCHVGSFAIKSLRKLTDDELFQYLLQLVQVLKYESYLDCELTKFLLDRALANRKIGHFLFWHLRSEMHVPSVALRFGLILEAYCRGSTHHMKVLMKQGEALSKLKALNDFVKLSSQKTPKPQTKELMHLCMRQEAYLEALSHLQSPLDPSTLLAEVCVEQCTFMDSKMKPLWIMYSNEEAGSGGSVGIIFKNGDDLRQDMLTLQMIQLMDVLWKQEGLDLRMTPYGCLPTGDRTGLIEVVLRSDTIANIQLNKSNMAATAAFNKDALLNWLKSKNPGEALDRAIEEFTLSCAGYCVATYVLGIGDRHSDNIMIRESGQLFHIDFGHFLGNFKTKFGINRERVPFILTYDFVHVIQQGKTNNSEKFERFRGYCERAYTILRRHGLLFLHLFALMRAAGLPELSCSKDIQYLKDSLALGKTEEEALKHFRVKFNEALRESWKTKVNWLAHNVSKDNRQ
# [7] = target: T2, Phosphatidylinositol 4,5-bisphosphate 3-kinase catalytic subunit delta isoform (Homo sapiens); settings: at 1 µM
# [8] = target: Phosphatidylinositol 4-kinase beta (Homo sapiens) (UniProt Q9UBF8); settings: at 0.1 µM
# Chain of Phosphatidylinositol 4-kinase beta (Homo sapiens) (Q9UBF8 2-816 limits assumed): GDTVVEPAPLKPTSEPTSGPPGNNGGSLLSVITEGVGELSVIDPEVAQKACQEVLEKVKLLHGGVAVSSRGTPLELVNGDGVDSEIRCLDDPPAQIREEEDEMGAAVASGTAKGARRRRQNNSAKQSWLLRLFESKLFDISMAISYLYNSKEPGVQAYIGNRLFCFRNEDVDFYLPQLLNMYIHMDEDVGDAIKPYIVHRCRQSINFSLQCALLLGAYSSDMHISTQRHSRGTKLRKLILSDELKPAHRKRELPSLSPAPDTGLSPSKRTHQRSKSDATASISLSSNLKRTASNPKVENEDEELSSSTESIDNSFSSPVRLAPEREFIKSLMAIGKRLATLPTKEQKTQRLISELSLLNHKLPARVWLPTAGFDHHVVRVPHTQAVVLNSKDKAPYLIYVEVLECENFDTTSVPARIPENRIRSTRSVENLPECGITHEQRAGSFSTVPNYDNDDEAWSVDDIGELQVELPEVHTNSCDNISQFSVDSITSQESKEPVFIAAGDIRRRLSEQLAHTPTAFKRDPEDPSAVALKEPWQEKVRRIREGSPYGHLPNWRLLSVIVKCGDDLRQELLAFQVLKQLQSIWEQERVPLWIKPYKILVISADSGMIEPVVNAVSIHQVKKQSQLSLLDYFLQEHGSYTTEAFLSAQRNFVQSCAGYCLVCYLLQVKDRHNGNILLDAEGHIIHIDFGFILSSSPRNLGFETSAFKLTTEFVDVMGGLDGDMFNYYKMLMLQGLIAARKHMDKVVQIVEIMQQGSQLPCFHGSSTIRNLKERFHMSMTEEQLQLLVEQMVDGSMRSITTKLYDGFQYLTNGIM
# [9] = target: Phosphatidylinositol 4-kinase beta (Homo sapiens) (UniProt Q9UBF8); settings: at 1 µM
# [10] = target: Sphingosine kinase 1 (Homo sapiens) (UniProt Q9NYA1); settings: at 0.1 µM
# Chain of Sphingosine kinase 1 (Homo sapiens) (Q9NYA1 whole entry): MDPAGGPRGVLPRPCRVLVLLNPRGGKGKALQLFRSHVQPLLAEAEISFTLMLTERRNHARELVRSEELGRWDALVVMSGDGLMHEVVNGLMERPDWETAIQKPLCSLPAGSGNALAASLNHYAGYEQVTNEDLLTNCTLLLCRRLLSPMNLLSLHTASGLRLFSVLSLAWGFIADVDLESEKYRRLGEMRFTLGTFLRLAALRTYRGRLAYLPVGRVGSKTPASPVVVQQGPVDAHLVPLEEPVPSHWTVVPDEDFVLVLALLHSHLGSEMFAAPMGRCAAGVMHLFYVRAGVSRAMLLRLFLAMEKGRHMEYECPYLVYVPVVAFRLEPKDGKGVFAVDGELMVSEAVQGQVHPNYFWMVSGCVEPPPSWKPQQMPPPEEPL
# [11] = target: Sphingosine kinase 1 (Homo sapiens) (UniProt Q9NYA1); settings: at 1 µM
# [12] = target: T3, Sphingosine kinase 2 (Homo sapiens) (UniProt Q9NRA0); settings: at 0.1 µM
# T3 sequence (whole entry): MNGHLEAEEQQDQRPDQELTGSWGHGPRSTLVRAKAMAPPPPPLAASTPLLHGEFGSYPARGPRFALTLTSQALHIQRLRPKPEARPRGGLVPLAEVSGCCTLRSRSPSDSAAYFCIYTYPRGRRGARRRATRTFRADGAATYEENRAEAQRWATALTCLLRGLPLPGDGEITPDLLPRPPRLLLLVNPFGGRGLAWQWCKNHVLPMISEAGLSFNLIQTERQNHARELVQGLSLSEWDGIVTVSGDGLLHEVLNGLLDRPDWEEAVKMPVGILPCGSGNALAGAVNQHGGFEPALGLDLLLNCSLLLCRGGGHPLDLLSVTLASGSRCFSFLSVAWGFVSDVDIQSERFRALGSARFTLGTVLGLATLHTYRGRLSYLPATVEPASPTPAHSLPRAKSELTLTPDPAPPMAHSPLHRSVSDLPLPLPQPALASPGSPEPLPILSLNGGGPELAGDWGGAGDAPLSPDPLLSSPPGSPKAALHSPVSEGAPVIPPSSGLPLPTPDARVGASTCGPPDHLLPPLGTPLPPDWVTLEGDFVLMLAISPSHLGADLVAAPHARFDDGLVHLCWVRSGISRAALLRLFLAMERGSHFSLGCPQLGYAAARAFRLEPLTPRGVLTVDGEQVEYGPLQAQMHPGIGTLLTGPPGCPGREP
# [13] = target: T3, Sphingosine kinase 2 (Homo sapiens); settings: at 1 µM
# [14] = target: Casein kinase II subunit alpha (Homo sapiens) (UniProt P68400); settings: at 0.1 µM
# Chain of Casein kinase II subunit alpha (Homo sapiens) (P68400 whole entry, looked up): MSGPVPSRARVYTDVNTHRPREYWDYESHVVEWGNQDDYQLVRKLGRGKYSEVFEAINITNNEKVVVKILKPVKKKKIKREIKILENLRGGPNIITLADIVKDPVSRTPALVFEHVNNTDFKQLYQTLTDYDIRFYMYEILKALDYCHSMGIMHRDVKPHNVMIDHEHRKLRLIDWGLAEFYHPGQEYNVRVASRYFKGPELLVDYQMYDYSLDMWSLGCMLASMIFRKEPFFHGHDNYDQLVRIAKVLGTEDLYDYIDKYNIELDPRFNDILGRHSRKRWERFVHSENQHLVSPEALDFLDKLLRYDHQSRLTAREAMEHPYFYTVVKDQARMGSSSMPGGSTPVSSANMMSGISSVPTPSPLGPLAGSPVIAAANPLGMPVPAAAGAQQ
# [15] = target: Casein kinase II subunit alpha (Homo sapiens) (UniProt P68400); settings: at 1 µM
# [16] = target: T4, Inhibitor of nuclear factor kappa-B kinase subunit alpha (Homo sapiens) (UniProt O15111); settings: at 0.1 µM
# T4 sequence (whole entry): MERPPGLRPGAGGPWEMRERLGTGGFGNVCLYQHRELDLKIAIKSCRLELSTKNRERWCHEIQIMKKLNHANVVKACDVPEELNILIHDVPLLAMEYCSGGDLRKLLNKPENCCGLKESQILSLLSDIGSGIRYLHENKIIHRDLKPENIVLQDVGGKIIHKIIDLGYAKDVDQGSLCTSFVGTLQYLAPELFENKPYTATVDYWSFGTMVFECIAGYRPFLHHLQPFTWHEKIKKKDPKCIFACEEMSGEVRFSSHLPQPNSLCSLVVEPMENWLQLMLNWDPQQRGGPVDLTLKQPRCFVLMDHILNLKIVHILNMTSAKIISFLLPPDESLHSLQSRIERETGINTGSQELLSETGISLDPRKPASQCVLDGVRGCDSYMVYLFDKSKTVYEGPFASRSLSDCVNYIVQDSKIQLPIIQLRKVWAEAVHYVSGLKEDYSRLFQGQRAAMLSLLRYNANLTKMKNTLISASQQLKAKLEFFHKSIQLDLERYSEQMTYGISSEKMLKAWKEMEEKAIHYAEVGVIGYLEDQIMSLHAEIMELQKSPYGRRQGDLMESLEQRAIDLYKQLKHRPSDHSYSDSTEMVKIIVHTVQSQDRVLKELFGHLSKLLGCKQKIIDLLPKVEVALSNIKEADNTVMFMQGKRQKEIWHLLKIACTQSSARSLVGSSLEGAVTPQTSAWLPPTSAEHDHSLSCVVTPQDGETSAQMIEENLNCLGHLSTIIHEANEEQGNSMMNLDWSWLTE
# [17] = target: T4, Inhibitor of nuclear factor kappa-B kinase subunit alpha (Homo sapiens); settings: at 1 µM
# [18] = target: T5, Inhibitor of nuclear factor kappa-B kinase subunit beta (Homo sapiens) (UniProt O14920); settings: at 0.1 µM
# T5 sequence (whole entry): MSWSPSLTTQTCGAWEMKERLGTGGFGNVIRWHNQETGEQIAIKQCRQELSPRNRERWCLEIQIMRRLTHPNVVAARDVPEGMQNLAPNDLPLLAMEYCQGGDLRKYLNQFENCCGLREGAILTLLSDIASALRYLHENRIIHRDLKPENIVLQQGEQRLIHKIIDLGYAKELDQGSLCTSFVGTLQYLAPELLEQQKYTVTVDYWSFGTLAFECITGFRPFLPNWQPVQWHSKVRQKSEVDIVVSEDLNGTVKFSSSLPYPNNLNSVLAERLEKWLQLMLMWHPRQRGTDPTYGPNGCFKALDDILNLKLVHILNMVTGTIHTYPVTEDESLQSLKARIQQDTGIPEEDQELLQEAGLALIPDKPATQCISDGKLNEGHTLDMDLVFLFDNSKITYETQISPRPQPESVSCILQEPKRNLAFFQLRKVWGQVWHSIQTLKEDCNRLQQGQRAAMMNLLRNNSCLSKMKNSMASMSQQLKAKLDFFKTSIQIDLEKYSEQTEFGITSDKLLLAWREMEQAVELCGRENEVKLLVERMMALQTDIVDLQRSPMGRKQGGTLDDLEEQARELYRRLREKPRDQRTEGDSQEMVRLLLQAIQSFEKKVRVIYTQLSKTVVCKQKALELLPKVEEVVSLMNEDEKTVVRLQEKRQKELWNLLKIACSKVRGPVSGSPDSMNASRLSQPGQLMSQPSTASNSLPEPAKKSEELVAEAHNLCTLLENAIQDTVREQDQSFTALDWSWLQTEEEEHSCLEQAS
# [19] = target: T5, Inhibitor of nuclear factor kappa-B kinase subunit beta (Homo sapiens); settings: at 1 µM
# [20] = target: T6, Inhibitor of nuclear factor kappa-B kinase subunit epsilon (Homo sapiens) (UniProt Q14164); settings: at 0.1 µM;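 note: mean inhibition of IKKε reported, from the GSK PKIS dataset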
# T6 sequence (whole entry): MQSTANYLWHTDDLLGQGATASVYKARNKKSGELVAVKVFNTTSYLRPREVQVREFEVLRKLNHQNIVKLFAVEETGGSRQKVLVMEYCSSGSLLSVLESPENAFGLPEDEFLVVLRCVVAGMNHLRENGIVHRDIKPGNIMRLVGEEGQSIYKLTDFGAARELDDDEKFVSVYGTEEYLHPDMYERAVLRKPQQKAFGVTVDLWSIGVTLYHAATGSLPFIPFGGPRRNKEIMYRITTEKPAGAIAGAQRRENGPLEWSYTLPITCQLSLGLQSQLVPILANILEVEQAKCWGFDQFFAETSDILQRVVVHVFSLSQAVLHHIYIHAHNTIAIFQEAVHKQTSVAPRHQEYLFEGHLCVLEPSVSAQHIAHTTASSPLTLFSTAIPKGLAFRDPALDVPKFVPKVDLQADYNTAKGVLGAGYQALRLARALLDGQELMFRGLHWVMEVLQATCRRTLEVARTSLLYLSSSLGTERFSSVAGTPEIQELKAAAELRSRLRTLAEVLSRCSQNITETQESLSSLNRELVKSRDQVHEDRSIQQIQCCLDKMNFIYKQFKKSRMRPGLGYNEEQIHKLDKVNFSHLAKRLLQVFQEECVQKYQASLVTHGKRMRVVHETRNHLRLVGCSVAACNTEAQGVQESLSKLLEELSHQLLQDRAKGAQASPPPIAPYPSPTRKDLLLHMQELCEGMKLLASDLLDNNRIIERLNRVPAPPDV
smiles,measurement,setting,value
CCS(=O)(=O)c1ccc(OC)c(Nc2nccc(N(C)c3ccc4c(C)n[nH]c4c3)n2)c1,inhibition,[1],3.12%
same,inhibition,[2],-3.64%
same,inhibition,[3],-4.44%
same,inhibition,[4],4.66%
same,inhibition,[5],3.7%
same,inhibition,[6],2.01%
same,inhibition,[7],2.75%
same,inhibition,[8],0.2%
same,inhibition,[9],-1.28%
same,inhibition,[10],4.16%
same,inhibition,[11],-1.1%
same,inhibition,[12],-0.07%
same,inhibition,[13],-0.93%
same,inhibition,[14],13.8%
same,inhibition,[15],7.45%
same,inhibition,[16],12%
same,inhibition,[17],6.37%
same,inhibition,[18],8.64%
same,inhibition,[19],7.82%
same,inhibition,[20],7.85%
